Molecules are shown by their SMILES. Unmarked numbers belong to inactive results.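 Rule for the calls: active = viability at 10 µM of 29.74% or lower, 3 SD below the compound median; inactive = the rest.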

The nature of this test: viability of HCT116 lacking mutant beta-catenin – cell-based, DP diverse set, validation, pilot screen (AID 1004). To be noted: HCT116 (mutant beta-catenin deleted) viability, CellTiter-Glo, 60 h; at 10 µM; hits give low values. On the technique in general: ATP-based viability assays read luminescence as a measure of living cells.
The term viability denotes a read-out of living cells in per cent, often relative to untreated cells. For `Cc1cc(CC(=O)O)n(C)c1C(=O)c1ccc(Cl)cc1`, the viability was 98.7%.
On to `NS(=O)(=O)c1cc(C(=O)O)c(NCc2ccco2)cc1Cl`, for which the viability is 96.3%.
For `COc1ccc(CCN(C)CCCN2CCc3cc(OC)c(OC)cc3CC2=O)cc1OC` the value was 102%; for `O=c1c(-c2ccc(O)cc2)coc2cc(O)ccc12`, 91%; for `O=C(O)c1cc(=O)c2c(OCC(O)COc3cccc4oc(C(=O)O)cc(=O)c34)cccc2o1`, 100%.
The result for `CC1(COc2ccc(CC3SC(=O)NC3=O)cc2)CCCCC1` (stereo not drawn) reads 97%; that for `C[C@H](CS)C(=O)N1CCC[C@H]1C(=O)O`, 93.8%; that for `COc1ccc(CCN(C)CCCC(C#N)(c2ccc(OC)c(OC)c2)C(C)C)cc1OC` (stereo not drawn), 88.8%.
The result for `CNCCC(Oc1ccc(C(F)(F)F)cc1)c1ccccc1` (stereo not drawn) reads 94.1%; that for `Cc1c(C)c2c(c(C)c1O)CCC(C)(COc1ccc(CC3SC(=O)NC3=O)cc1)O2` (stereo not drawn), 92%; that for `NCC(=O)N[C@@H](CCCN=C(N)N)C(=O)NCC(=O)N[C@@H](CC(=O)O)C(=O)N[C@@H](CC(N)=O)C(=O)N1CC[C@@H](C(=O)O)C1`, 95.6%.
With `COc1ccc(-c2cc(C(=O)O)no2)cc1`, the viability was 99.2%.
For `O=c1[nH]c(=O)n(C2CCCO2)cc1F` (stereo not drawn), the viability was 94.9%.

Values taken from PubChem BioAssay AID1004 (SRMLSC, 2008).
